In the library only some 4.6% were active in any assay of this set; here they are far more common.
TIM10 inh – inhibits growth of TIM10 yeast strain | S. cerevisiae TIM10 strain growth, BacTiter-Glo luminescence, 24 h | inhibition, % at 10 µM | 330,000 tested, 1.4% active;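 active = inhibition of 40% or more at the single tested concentration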;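 note: wild-type TIM10 isogenic control strain grown at permissive 25 °C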
NLRP3 yeast inh – blocks the NALP3 inflammasome reconstituted in yeast. Yeast reconstituted NLRP3/ASC/caspase-1, beta-gal luminescence, 24 h. inhibition, % at 10 µM. 330,000 tested, 0.39% active;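 active = inhibition of 50% or more; inactive = inhibition below 50%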
tim10-1 inh – inhibits growth of tim10-1 mutant yeast. inhibition, % at 20 µM. AID 463190. S. cerevisiae tim10-1 ts strain growth, BacTiter-Glo, 24 h. 330,000 tested, 2.2% active;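 active = inhibition of at least 40%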;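 note: mutant grown at 25 °C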
SKKanGAS inh – SKKanGAS growth inhibition; AID 1662; S. pyogenes SKKanGAS, kanamycin growth, BacTiter-Glo, 6 h; inhibition, % at 7.5 µM; 300,000 tested, 1.3% active;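 active = mean replicate score, as percent of positive control median, at least 50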;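 note: strain carries kanamycin resistance gene driven by streptokinase promoter and grows in 40 µg/ml kanamycin; loss of luminescence reflects streptokinase promoter inhibition or plain growth inhibition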
PfHsp90 set2 – reduces growth (ATP signal) of yeast expressing P. falciparum Hsp90; S. cerevisiae expressing PfHsp90, BacTiter-Glo ATP, 48 h; yeast lacking PDR1 and PDR3 efflux regulators; inhibition, % at 9.4 µM; 310,000 tested, 0.32% active;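 active = every replicate shows inhibition above about 80%, whatever the replicate mean, limit read from the data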
tim23-1 inh – inhibits growth of tim23-1 mutant yeast | S. cerevisiae tim23-1 growth, BacTiter-Glo luminescence, 24 h | inhibition, % at 20 µM | 330,000 tested, 1.3% active | AID 463212;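 active = growth inhibition of the mutant yeast at or above 50%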;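 note: temperature-sensitive mutant grown at 25 °C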
tim10-1 confirm – tim10-1 yeast growth inhibition, confirmed | S. cerevisiae tim10-1 ts strain growth, BacTiter-Glo, 24 h | 7,400 tested, 56% active | AID 463213 | shares compounds with tim10-1 inh | inhibition, % at 20 µM;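 active = inhibition of yeast growth at or above a set limit in either of two repeat tests at 20 µM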;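 note: tim10-1 mutant grown at permissive 25 °C to find synthetic lethal compounds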
Hits are given with their value; – = inactive; ? = inconclusive; · = no result given.

SMILES | TIM10 inh | NLRP3 yeast inh | tim10-1 inh | SKKanGAS inh | PfHsp90 set2 | tim23-1 inh | tim10-1 confirm
C=CCN=c1scc(-c2ccc(F)cc2)n1/N=C/c1ccccn1 | – | – | 41 | – | – | – | –
c1ccc(Cn2c(SCc3nc4ccccc4s3)nnc2-c2ccco2)cc1 | – | – | – | – | – | – | ·
Cc1ccc(-c2noc(CN3CCN(C(c4ccccc4)c4ccccc4)CC3)n2)cc1 | – | – | 41 | – | – | – | –
Cc1c(-n2c(O)c(C3=c4ccccc4=NC3=O)sc2=O)c(=O)n(-c2ccccc2)n1C | – | – | – | – | – | – | ·
Cc1cc2ncn(/N=C/c3ccc([N+](=O)[O-])s3)c2cc1C | · | · | · | – | – | · | ·
Cc1ccc(C(=O)Nc2nnc(-c3ccncc3)o2)cc1 | – | – | – | – | – | – | ·
Cc1ccccc1NC(=O)c1ccc([N+](=O)[O-])o1 | – | – | 51 | – | – | – | 42
CCCCCCSc1cc(-c2nc3cc(C)ccn3c2NC2CCCCC2)ccc1OC | – | – | – | – | – | – | ·
O=C(NNC(=S)Nc1cccc(C(F)(F)F)c1)c1ccc(Cl)cc1Cl | – | – | 51.6 | 66.9 | – | – | 46.4
COC(=O)c1cccc(NS(=O)(=O)c2ccc(OC)c(C(=O)N3CCOCC3)c2)c1C | – | – | – | – | – | – | ·
COc1ccc(/C=C/C(=O)c2oc3ccc(F)cc3c2C)cc1 | – | – | 40.9 | – | – | – | 31.4
Fc1cccc(F)c1CSc1nc2ccccc2[nH]1 | – | – | 42.6 | – | – | – | –
CCOC(=O)C1CCCN(C2=NC(=O)/C(=C/c3ccc(O)c(OCC)c3)S2)C1 (stereo not drawn) | – | – | 46 | – | – | – | –
O=c1c2ccccc2nc(SCc2ccc([N+](=O)[O-])cc2)n1-c1ccccc1 | – | – | 40.5 | – | – | – | 34.2
Cc1nc(-c2ccccc2)sc1-c1n[nH]c(=S)n1C | – | – | 47.8 | – | · | – | –
COc1ccc(-c2cn3cccnc3n2)cc1NC(=O)C(C)Oc1ccccc1 (stereo not drawn) | – | – | 46 | – | – | – | –
COc1ccc(CNC(=O)C2CCCN(S(=O)(=O)c3c(C)noc3/C=C/N(C)C)C2)cc1 (stereo not drawn) | – | – | – | – | – | – | ·
COc1ccc2[nH]c3c(c2c1)CCNC3C1CC=C(C)CC1 (stereo not drawn) | – | – | – | – | – | – | ·
O=C(Cn1nc(-c2cccc([N+](=O)[O-])c2)c2ccccc2c1=O)NCC1CCCO1 (stereo not drawn) | – | – | – | – | – | – | ·
COc1ccc(/C=N/NC(=O)CCCOc2ccc(Cl)cc2Cl)cc1 | – | – | 47 | – | – | – | –
COc1ccc(C(=O)Nc2ccccc2N2CCOCC2)cc1Br | – | – | 40 | – | – | – | –
O=C(CSc1nc2ccccc2c(=O)n1-c1ccccc1Cl)Nc1cccc(S(=O)(=O)N2CCOCC2)c1 | – | – | – | – | – | – | ·
CC(C)(C)c1csc(NC(=O)c2c(F)c(F)c(F)c(F)c2F)n1 | – | – | 40.7 | – | – | – | –
O=c1[nH]c(N/N=C/c2cc3c(cc2[N+](=O)[O-])OCO3)nc2ccccc12 | – | – | – | – | – | – | ·
Cc1cccc(N2C(=O)CC(Sc3ncn[nH]3)C2=O)c1 (stereo not drawn) | – | – | – | – | – | – | ·
SMILES | TIM10 inh | NLRP3 yeast inh | tim10-1 inh | SKKanGAS inh | PfHsp90 set2 | tim23-1 inh | tim10-1 confirm
S=C(NCCc1ccc(Cl)cc1)NC1CCCC1 | – | – | 43 | – | – | – | –
C/C(=N\NC(=O)c1cc2ccccc2cc1O)c1ccccn1 | – | – | 60.0 | 101.9 | 92.3 | – | –
N=c1c(C(=O)NC2CCCCC2)cc2c(=O)n3ccccc3nc2n1CCc1ccccc1 | – | – | – | – | – | – | ·
Cc1[nH]n(C(N)=S)c(=O)c1N=Nc1ccc2ccccc2c1 | · | · | · | – | – | · | ·
COCCCn1c(=O)c2ccccc2n(Cc2ccccc2C)c1=O | – | – | – | – | – | – | ·
CN(C)Cc1nc2c(c(=O)[nH]1)C(C)(C)Cc1ccccc1-2 | – | – | – | – | – | – | ·
CC(=O)c1ccc(OC(=O)CCc2ccccc2)cc1 | – | – | – | – | – | – | ·
CCOC(=O)c1sc(NC(=O)C2CC2)nc1C | – | – | 46.7 | – | – | – | 31.8
Cc1ccc(NC(=S)Nc2ccc3cn[nH]c3c2)cc1C | – | – | – | · | – | – | ·
FC(F)(F)c1ccc(N2CCOCC2)c(Nc2nc3ccccc3n3cnnc23)c1 | – | – | 54 | – | – | – | 59
COc1cc(S(=O)(=O)N2CCN(Cc3ccc4c(c3)OCO4)CC2)ccc1NC(C)=O | – | – | – | · | · | – | ·
Cc1csc2nc(O)c(C(=O)NCC3CCCO3)c(=O)n12 (stereo not drawn) | – | – | – | – | · | – | ·
Cc1ccc(C(=O)Nc2ccccc2C(=O)N2CCOCC2)cc1[N+](=O)[O-] | – | – | – | – | – | – | ·
CCOC(=O)N1CCN(Cc2cc(Cl)c3cccnc3c2O)CC1 | – | – | 47 | 66 | · | – | –
COc1ccc(OC)c(/C=C/C(=O)N2C(=O)c3cccc(N)c3C2=O)c1 | – | – | 42.3 | – | – | – | 31.5
O=C(c1ccccc1)N1CCN(C(=O)c2ccccc2)c2ccccc21 | · | · | · | · | – | · | ·
COCCNc1c([N+](=O)[O-])c(=O)n(-c2ccccc2)c2ccccc12 | – | – | – | – | – | – | ·
Cc1ccnc(Sc2ccc([N+](=O)[O-])cc2[N+](=O)[O-])n1 | – | – | 59.2 | – | – | – | 52.7
CCOC(=O)c1c(CSc2ccccc2)n(C)c2ccc(O)c(CN3CCOCC3)c12 | – | – | 44 | – | – | – | –
CCOC(=O)Cc1nnc2c(Nc3ccc(Cl)cc3)nc3nonc3n12 | – | – | 50.5 | ? | – | – | 33.2
CC(C)c1ccc(NC(=S)Nc2ccc3cn[nH]c3c2)cc1 | – | – | 43 | – | – | – | –
Cc1cc(Nc2ccccc2)c2c([N+](=O)[O-])c(C)cc(C)c2n1 | – | – | 41 | – | · | – | –
Cc1[nH]n(-c2ccccc2)c(=O)c1/C=C1/C=c2ccccc2=N1 | · | · | · | – | – | · | ·
CS(=O)(=O)c1ccccc1-c1nc(-c2ccc(C(F)(F)F)cc2)no1 | – | – | 40.1 | – | – | – | –
Cc1ccc(C(C)C)c(Oc2nnnn2-c2ccccc2)c1 | – | – | – | – | – | – | ·
CCc1sc(C(=O)Nc2cccc(C(C)=O)c2)cc1C | – | – | – | – | – | – | ·
Cc1ccc(C(=O)Nc2nc(-c3ccccc3)c(-c3ccccc3)o2)cc1 | – | – | 40.5 | 113.3 | – | – | –

Source: PubChem BioAssay (several laboratories)
